Compound activity as filed in PubChem BioAssay.
This is a sample that favours compounds with a hit; in the whole collection about 4.1% have one here.
hgDAF-12 ag – hgDAF-12 agonism, primary luciferase screen | HEK293 GAL4-hgDAF12 UAS-luciferase reporter, agonist luminescence; normalized to butyrate control | activation, % at 6.8 µM | 370,000 compounds, 1.8% hits | AID 687014;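 active = activation above a cutoff set at the mean of all screened compounds plus 3 SD, cut at about 10% in these data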;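 also: 0% = DMSO wells and 100% = sodium butyrate wells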
DAX1 inh-1 – inhibits human nuclear receptor DAX1; P51843; HEK293 Gal4-DAX1 luciferase reporter, luminescence; inhibition, % at 6.75 µM; 340,000 compounds, 0.99% hits;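 active = inhibition above the mean over all tested compounds plus 3 SD, cut at about 4.2% in these data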;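 also: 0% = DAX1-transfected cells with DMSO and 100% = empty-vector control cells with DMSO; inhibition shows as a rise in luminescence from relieved DAX1 repression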
Target sequence (P51843 207-470 limits assumed): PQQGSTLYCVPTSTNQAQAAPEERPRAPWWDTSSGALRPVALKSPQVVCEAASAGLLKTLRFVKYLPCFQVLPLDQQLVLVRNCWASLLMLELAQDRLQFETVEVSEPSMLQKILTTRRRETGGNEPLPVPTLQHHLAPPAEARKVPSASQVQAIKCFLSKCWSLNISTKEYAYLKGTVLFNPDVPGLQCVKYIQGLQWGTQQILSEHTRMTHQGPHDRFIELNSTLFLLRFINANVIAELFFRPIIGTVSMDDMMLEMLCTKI
hcDAF12 agonist – H. contortus DAF-12 activation, primary screen | activation, % at 6.8 µM | 370,000 compounds, 1.4% hits | HEK293 hcDAF-12 lit1-tk-luc reporter, luminescence; 0% DMSO, 100% Δ7-dafachronic acid;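 active = activation above the mean of all tested compounds plus 3 SD, cut at about 5.5% in these data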;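 also: 100% = response to 3 µM Δ7-dafachronic acid high control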
ssDAF-12 act – S. stercoralis DAF-12 activation, primary screen; HEK293 ssDAF-12/GRIP1 lit1-tk-luc reporter, luminescence; % of 3 µM dafachronic acid response; activation, % at 6.8 µM; 370,000 compounds, 1% hits; AID 652126;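 active = activation above the mean over all tested compounds plus 3 SD, cut at about 0.9% in these data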;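 also: 0% = DMSO-only wells and 100% = 3 µM delta7-dafachronic acid wells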
DAX1 inh-2 – inhibitors of DAX1 repression of SF-1 activated StAR promoter; HEK293T StAR-luciferase reporter, SF-1/DAX-1 repression relief; inhibition, % at 6.8 µM; 370,000 compounds, 1.1% hits; AID 652010;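 active = inhibition above the mean over all tested compounds plus 3 SD, cut at about 3.6% in these data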;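 also: 0% = DAX-1 cells with DMSO and 100% = cells lacking DAX-1 with DMSO; higher inhibition means more luminescence from relief of DAX-1 repression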
Active calls of the source: *; / = not tested or not shown; ! = repeats disagree.

SMILES | hgDAF-12 ag | DAX1 inh-1 | hcDAF12 agonist | ssDAF-12 act | DAX1 inh-2
COc1cc(NC(=O)c2ccccn2)cc(OC)c1OC | 0 | 1 | -1 | -1 | 0
Cc1c(CCC(=O)NCC(=O)O)c(=O)oc2cc3occ(-c4ccccc4)c3cc12 | -3 | -2 | -2 | -1 | 1
N#Cc1ccc(-c2nc3ccc(Cl)cn3c2Cc2cccc(F)c2)cc1 | 5 | / | -3 | -2 | 0
CN1[C@H](Cc2ccccc2)COc2cc(N3CCCC3)ccc2S1(=O)=O | 0 | / | -4 | -2 | -5
O=C(CN(c1ccc2c(c1)OCCO2)S(=O)(=O)c1ccccc1)NCc1ccco1 | 0 | -1 | -2 | -1 | -1
CCCc1cc(C(=O)NCc2cccs2)no1 | 8 | 1 | 4 | 2.0* | 2
CC(=O)Nc1cc2c3c(cccc3c1)-c1ccccc1-2 | 11* | 1 | 2 | 0 | 1
Cc1nc2ccc(NC(=O)c3ccco3)cc2s1 | 12* | 1 | 1 | -1 | 2
CC(C)Nc1nc(-c2ccccn2)nc(-c2ccccc2)c1C#N | 0 | 4.8* | -2 | -1 | 0
O=C(CNC(=O)c1cccc(F)c1)N/N=C/c1cccnc1 | -2 | 0 | 0 | 0 | 0
C[C@@H]1ON(C)[C@H]2C[C@H]3c4[nH]c5c(-c6ccc(Cl)cc6)cccc5c4CCN3C(=O)[C@@H]12 | 0 | / | 2 | -1 | 0
CCC(=O)Nc1ccc(NC(=S)NC(=O)c2cc3ccccc3o2)cc1 | 1 | 0 | 1 | -1 | -1
CCn1cc(Br)c(C(=O)Nc2ccc(OC)cc2)n1 | 1 | 0 | 0 | -1 | 1
CCc1ccc(/C=C2\SC(=S)N(CCCC(=O)Nc3ccc(C(=O)O)cc3)C2=O)cc1 | -1 | 0 | 6.0* | -1 | -1
NC(CSC(c1ccccc1)(c1ccccc1)c1cccc2ccccc12)C(=O)O (centres undefined) | / | 4.5* | / | / | /
Cc1cc(C)cc(NC(=O)N2CCCN(c3c(Cl)cncc3Cl)CC2)c1 | 2 | -1 | 5 | 1.8* | 0
Cc1ccc(NCCC(=O)c2cccs2)cc1 | 12* | 2 | 5 | 1.4* | 4.2*
CN(C)CCCNc1cc(C(C)(C)C)nc2c(-c3ccccc3)cnn12 | 8 | 4.7* | 2 | 1.3* | 1
CCCCCN1CCCCC(NC(=O)c2c(F)cccc2F)C1=O (centres undefined) | 0 | / | 2 | -2 | 0
O=C(Oc1ccc(-c2cnc3ccccc3n2)cc1)c1ccco1 | 10 | 4 | 5.6* | 0 | 3
CCCCCC1=CCC/C1=N\NC(=O)c1ccc2c(c1)OCO2 | 12* | 0 | 0 | -2 | 1
CCN(CC)c1ccc(/C=N/NC(=O)c2c[nH]c3ccccc23)cc1 | 5 | -1 | 5.9* | -1 | -1
COC(=O)c1sc(NC(=O)CSc2nnnn2C)nc1C | 10 | 0 | 5.6* | 0 | 1
COC(=O)c1c(NC(C)=O)sc(C(=O)Nc2ccccc2F)c1C | 13* | 0 | 1 | -1 | 3
O=C(Nc1ccc(Cl)cn1)Nc1ccccc1F | 8 | 6.9* | 1 | 1.6* | 0
SMILES | hgDAF-12 ag | DAX1 inh-1 | hcDAF12 agonist | ssDAF-12 act | DAX1 inh-2
CCc1c(-c2ccccc2F)ncn1CCc1ccccc1OC | 1 | / | -3 | -2 | -1
CC1(C(=O)N2CCC(Oc3cccnc3)CC2)CC1 | 4 | / | 0 | -1 | 0
CCCN(CC1CC1)C(=O)c1ccc(CNC(=O)c2cccc(Br)c2)cc1 | -3 | / | -2 | -2 | -1
CCOC(=O)[C@]12CCCCC/C=C\1N(CCc1ccc(Cl)cc1)C(=O)[C@H]2CC(=O)NCCCN1CCCC1=O | -2 | / | -3 | -2 | -1
COC(=O)NC1c2ccccc2Oc2ccc(C)cc21 (centres undefined) | -3 | -2 | -1 | -1 | 0
Cc1ccccc1NC(=O)N(C)[C@H]1C[C@H]2c3[nH]c4c(-c5ccccc5)cccc4c3CCN2C(=O)[C@H]1[C@H](C)O | 2 | / | 0 | 0 | -1
O=C(NCCCn1ccnc1)Nc1ccc(Cl)c(Cl)c1 | 0 | 0 | 5.8* | -1 | 1
COC(=O)[C@@]12CCCCC3=C1N(CCC3)C(=O)[C@H]2CC(=O)N1CCOCC1 | 0 | / | -3 | -1 | -1
COc1ccc(CCn2cnc3nc4ccc(Cl)cc4cc3c2=O)cc1OC | -2 | / | 6 | 0 | -1
COC(=O)c1cc2c(c3c4cc(F)ccc4n(C(=O)c4ccccc4)c13)C(=O)N(C1CCCCC1)C2 | 0 | / | 2 | -1 | -1
COc1ccc(OCc2cc(C(=O)N3CCCCCCC3)no2)c(Cl)c1 | 6 | 2 | 1 | 0 | 2
CCc1nnc(NC(=O)c2ccc3ncsc3c2)s1 | 5 | 3 | 0 | -1 | 1
C#CCN1CC(COc2ccccc2)Oc2cccc(Oc3ccc(SC)c(C)c3)c2S1(=O)=O (centres undefined) | 1 | / | 1 | 0 | 3
O=C(c1ccc2oc(CCCc3ccccc3)nc2c1)N1CCCCC1CO (centres undefined) | 8 | 1 | 1 | 0 | 3.8*
O=C1C(=O)N(c2ccc(O)cc2)C(c2ccccc2[N+](=O)[O-])/C1=C(\O)c1ccccc1 (centres undefined) | 3 | 2 | 5 | 2.2* | 0
O=C(COC(=O)c1nc(Cl)ccc1Cl)Nc1ccc(Cl)cc1 | 0 | 0 | 1 | -1 | 0
CCCc1cc(C(=O)Nc2cccc(C(C)=O)c2)no1 | 4 | 3 | 5.9* | 1 | 1
CCc1ccc2nc3sc(C(=O)O)cc3cc2c1 | 7 | 0 | 6.1* | -1 | 3
COc1ccccc1/C=C/C(=O)c1ccccc1 | 13* | 0 | 1 | 0 | 0
Cc1cc(NS(=O)(=O)c2ccc(NC(=O)/C=C/c3ccc(C)o3)cc2)nc(C)n1 | -4 | 4.6* | 0 | -2 | 0
CNS(=O)(=O)c1cccc(C(=O)NCC2(N3CCCCC3)CCCCC2)c1 | -1 | 0 | 2 | -1 | 0
CC1CCN(C(=O)c2cc(-c3ccc4c(c3)OCO4)on2)CC1 | 12* | 1 | 4 | 0 | 2
O=C(Nc1cccnc1)c1ccc(N2CCCC2)c([N+](=O)[O-])c1 | 2 | 5.2* | 1 | -1 | 0
COC(=O)[C@]12C[C@H](CC(=O)N3CCN(C(=O)c4ccco4)CC3)C(=O)N(Cc3ccc(Cl)cc3Cl)C1=C[C@H](C(C)(C)C)O[C@@H]2C | -2 | / | -1 | -1 | 0
O=C1N(c2ccccc2)CC2CC(c3ccccc3)N3CCCC123 (centres undefined) | -2 | / | 0 | -1 | -2
C/C(=N/NC(=O)CCCOc1ccc(Cl)cc1Cl)c1ccc(C)o1 | 0 | 0 | -1 | 1.1* | -1
Fc1ccc(-c2nnn3c2nc(NCc2ccccc2)c2ccccc23)cc1 | 10 | 1 | 5 | 0 | 1
CNc1cnc(-c2ccc(F)c(F)c2F)cn1 | 12* | / | 2 | 0 | 3.8*
